Measured values taken from PMC5540273 (PLoS ONE, 2017).

What was measured:
Settings in all cases: concentration: 1 μM,replicates: in singlicate; n = 1
ASK2 = test system: T1, ASK2
T1 construct: gene MAP3K6

AURKA = test system: AURKA
AURKB = test system: AURKB
AURKC = test system: AURKC
AXL = test system: AXL
BIKE = test system: T2, BIKE
T2 construct: gene BMP2K

BLK = test system: BLK
BMPR1A = test system: BMPR1A
BMPR1B = test system: BMPR1B
BMPR2 = test system: BMPR2
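Further: KINOMEscan kinase panel screen.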

Compound	%Inh (ASK2) [%]	%Inh (AURKA) [%]	%Inh (AURKB) [%]	%Inh (AURKC) [%]	%Inh (AXL) [%]	%Inh (BIKE) [%]	%Inh (BLK) [%]	%Inh (BMPR1A) [%]	%Inh (BMPR1B) [%]	%Inh (BMPR2) [%]
Cl.Cl.NC[C@H](CC1CCCCC1)NC(=O)c1cc(Br)c(-c2ccnc3[nH]ccc23)s1 [GSK1581427]	17	63	62	95	86	100	0	0	0	8
Cc1ccc(-n2nc(C(C)(C)C)cc2NC(=O)Nc2ccc(OCCN3CCOCC3)c3ccccc23)cc1 [GW839464]	0	0	1	0	12	0	19	26	4	6
Nc1nc(Nc2ccccc2)cc(-c2ccc3c(N)n[nH]c3c2)n1 [GSK2225749]	0	–	19	47	0	98.9	0	0	0	4
O=C(NCCCN1CCOC1=O)c1cnc(NCc2cc(Cl)ccc2Cl)nc1NC1CCCC1	0	17	14	15	61	12	22	16	0	0
CN(C)CCOc1ccc(-c2cc(-c3c[nH]nc3-c3ccccn3)ccn2)cc1 [GW835314]	24	0	5	12	49	4	14	13	74	69
C[C@@H]1CCN(C(=O)CC#N)C[C@@H]1N(C)c1ncnc2[nH]ccc12	0	0	0	3	0	17	–	53	0	0
CCn1c(-c2nonc2N)nc2c(C#CC(C)(C)O)nc(OCCN)cc21.Cl.Cl [GSK902056]	20	27	38	0	0	20	7	6	0	3
CNC(=O)c1ccccc1Sc1ccc2c(/C=C/c3ccccn3)n[nH]c2c1	0	97.9	99.6	66	–	89	0	35	0	0
C=CC(=O)Nc1cc2c(Nc3ccc(F)c(Cl)c3)ncnc2cc1OCCCN1CCOCC1 [GW781483]	0	25	0	20	53	22	99.6	0	0	15
CC(C)N1C(=O)Cc2cc(Nc3ncc(C(F)(F)F)c(NCc4cccc(S(C)(=O)=O)c4)n3)ccc21	0	97.3	81	43	30	68	0	0	21	17
Cc1occc1-c1nc(N)c(OC[C@@H](N)Cc2c[nH]c3ccccc23)cc1-c1cc2c(C)n[nH]c2cn1 [GSK1660450]	26	0	0	51	0	74	23	0	0	0
CN(C)CC(O)COc1ccc(Nc2nccc(-c3cnn4nc(N5CCOCC5)ccc34)n2)cc1 (stereo not shown) [GW767488]	44	65	84	70	28	93.6	0	18	58	42
O=C(NCCNc1ccnc(NCc2ccc(F)cc2)n1)c1cc2ccccc2s1 [GSK1379944]	0	66	34	27	0	27	20	0	0	14
Cc1cc2cn[nH]c2cc1-c1cccc2c(N)c(C(N)=O)nnc12	95.6	90	97.3	79	15	75	91.5	25	88	96.5
Cl.Cl.NC[C@H](Cc1ccc(C(F)(F)F)cc1)NC(=O)c1cc(Br)c(-c2ccnc3[nH]ccc23)s1 [GSK1487252]	0	30	61	67	69	50	0	0	0	0
Cc1n[nH]c2ccc(-c3cc(OC[C@@H](N)Cc4ccccc4)cnc3-c3ccoc3)cc12.O=C(O)C(F)(F)F.O=C(O)C(F)(F)F [GSK507358]	4	0	0	0	0	81	6	0	0	14
Cc1ccc2c(-c3ccncc3)c(-c3ccc(F)cc3)nn2c1.Cl [GW461484]	0	8	0	14	0	19	3	0	0	11
Cc1cc(C(=O)Nc2ccc(Oc3ccc4nc(NC(=O)C5CC5)cn4n3)cc2)nn1-c1ccccc1	0	0	66	65	79	18	55	3	0	0
NC(=O)c1cc(-c2ccccc2)cc2c(C3CCNCC3)c[nH]c12 [GSK301362]	2	6	1	57	47	65	16	28	0	4
COc1ccc(C[C@@H](CN)NC(=O)c2cc(Br)c(-c3ccnc4[nH]ccc34)s2)cc1.Cl.Cl [GSK1389063]	16	80	86	92.4	95.2	94	0	0	0	73
CCN(CC)CCCCNc1ncc2cc(-c3c(Cl)cccc3Cl)c(NC(=O)NC(C)(C)C)nc2n1	0	10	0	10	68	9	99.8	55	99.9	20
Cl.Cl.Nc1nc(-c2ccc3c(N)n[nH]c3c2)cc(N2CCCC(NC(=O)c3ccccc3)C2)n1 (stereo not shown) [GSK2286775]	11	–	96.4	92.9	80	80	0	0	0	0
CCN(CC)CCOc1ccc(Nc2ncc3cc(-c4c(Cl)cccc4Cl)c(=O)n(C)c3n2)cc1 [SB-601273]	0	62	47	95.4	93.7	58	99.3	100	100	24
C[C@@H](Oc1cc(-c2cnn(C3CCNCC3)c2)cnc1N)c1c(Cl)ccc(F)c1Cl	0	98.6	98.3	86	98.1	86	58	18	79	17
C[C@H]1Oc2cc(cnc2N)-c2c(nn(C)c2C#N)CN(C)C(=O)c2ccc(F)cc21	0	7	4	0	42	0	31	2	0	0
CC(C)Nc1cc(-c2ccc3c(N)n[nH]c3c2)nc(N)n1 [GSK2221681]	0	–	0	40	0	90.7	3	0	0	0
Cl.Oc1cc(-c2nc(-c3ccccc3)[nH]c2-c2ccncc2)ccc1Cl [SB-386023]	27	22	19	0	42	3	48	9	61	32
